Data from PubChem BioAssay (EPA / NIEHS).
Several values for one entry are separate records, joined by “and”; a condition that tells them apart may be missing. Equal values may be shown once. Results filed as inconclusive are left out. Activity calls are given as the source filed them. Rule for the calls, unless noted: active = hit-call score of the fitted dose curve at least 0.9, where 1 is the maximum; inconclusive = response in the unintended direction; inactive = score below 0.9.

How the values were obtained:
[1] = TOX21_p53_BLA_p4_viability: Viability Assessment in the Tox21 HCT-116 p53 Agonism Beta-lactamase Assay, Phase 4 (AID 2283597);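 note: hits lower the luminescence signal meaning cytotoxicity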
Procedure, shortened: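 4000 HCT116 cells per well; 5 h attachment; compounds from DMSO, 217-fold dilution; 16 h at 37C. Then CCF4-AM, 2 h RT, followed by CellTiter-Glo, 30 min RT, luminescence. Decrease = cytotoxicity.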

[2] = biological target: Cellular tumor antigen p53 (Homo sapiens) (UniProt P04637); experiment: TOX21_p53_BLA_p5_ratio: Tox21 HCT-116 p53 Agonism Beta-lactamase Assay, Ratio, Phase 5 (AID 2283599)
Cellular tumor antigen p53 (Homo sapiens), sequence (P04637 whole entry, looked up): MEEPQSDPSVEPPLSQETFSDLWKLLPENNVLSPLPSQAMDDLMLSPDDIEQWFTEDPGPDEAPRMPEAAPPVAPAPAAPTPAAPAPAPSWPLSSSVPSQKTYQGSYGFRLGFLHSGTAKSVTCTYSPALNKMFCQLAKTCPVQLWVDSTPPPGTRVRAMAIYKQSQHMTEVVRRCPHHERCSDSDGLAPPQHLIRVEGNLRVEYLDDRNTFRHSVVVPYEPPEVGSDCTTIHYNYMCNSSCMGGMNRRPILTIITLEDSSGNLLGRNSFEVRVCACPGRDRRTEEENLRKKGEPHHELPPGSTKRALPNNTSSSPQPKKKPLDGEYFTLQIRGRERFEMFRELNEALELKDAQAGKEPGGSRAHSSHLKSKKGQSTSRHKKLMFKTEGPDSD
Procedure, shortened: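 HCT-116 cells carrying a p53-inducible beta-lactamase reporter were seeded at 4000 cells/well and dosed after 5 h with compound in DMSO (217-fold dilution). After 16 h at 37C, CCF4-AM substrate was added for 2 h, and the 460/530 nm emission ratio was scored as gain-of-signal versus DMSO.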

[3] = TOX21_p53_BLA_p5_viability: Viability Assessment in the Tox21 HCT-116 p53 Agonism Beta-lactamase Assay, Phase 5 (AID 2283600)
Procedure, shortened: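 Decreased CellTiter-Glo luminescence denotes lost viability. Exposure: 16 h at 37C, 5% CO2, with compounds from DMSO stocks diluted 217-fold in wells of 4000 cells.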

[4] = biological target: Cellular tumor antigen p53 (Homo sapiens) (UniProt P04637); experiment: TOX21_p53_BLA_p4_ratio: Tox21 HCT-116 p53 Agonism Beta-lactamase Assay, Ratio, Phase 4 (AID 2283601)
Procedure, shortened: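 HCT116 cells carrying an inducible beta-lactamase reporter were plated at 4000 cells/well, rested 5 h, then exposed to compounds in DMSO (217-fold dilution) for 16 h at 37C. CCF4-AM substrate was loaded 2 h at room temperature; 460/530 nm emission ratio scored gain-of-signal versus DMSO.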

[5] = Tanguay_ZF_120hpf_MORT_legacy: (Legacy) Oregon State University Tanguay Lab 120 Hour Post-fertilization zebrafish Assay for Mortality (AID 2283633);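 for AC50: fitted as increase in binary mortality versus DMSO negative control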
Procedure, shortened: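 Dechorionated Tropical 5D wild-type zebrafish embryos, one per well from 6 hpf, static exposure in 0.64% DMSO at 28C until 120 hpf. Mortality scored as binary by brightfield microscopy at 24 and 120 hpf.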

[6] = Tanguay_ZF_120hpf_YSE_legacy: (Legacy) Oregon State University Tanguay Lab 120 Hour Post-fertilization zebrafish Assay for Yolk Sac Edema (AID 2283634);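 for AC50: actives raise the incidence of yolk sac edema above the DMSO baseline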
Procedure, shortened: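 Dechorionated Tropical 5D wild-type zebrafish embryos were exposed statically, one per well, from 6 to 120 hpf at 28C in 0.64% DMSO. Yolk sac edema was scored present/absent by brightfield at 120 hpf, and dead embryos were excluded.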

[7] = Tanguay_ZF_120hpf_AXIS_legacy: (Legacy) Oregon State University Tanguay Lab 120 Hour Post-fertilization zebrafish Assay for Body Axis Malformation (AID 2283635);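 for AC50: potency for an increased fraction of larvae scored with body axis malformation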
Procedure, shortened: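 Dechorionated wild-type Tropical 5D zebrafish embryos, one per well, statically exposed from 6 hpf to 120 hpf at 28C in 0.64% DMSO final. Body axis malformation scored present/absent by brightfield microscopy at 120 hpf; dead embryos excluded.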

[8] = Tanguay_ZF_120hpf_EYE_legacy: (Legacy) Oregon State University Tanguay Lab 120 Hour Post-fertilization zebrafish Assay for Eye Malformation (AID 2283636);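 note: binary presence or absence of eye malformation scored by brightfield in 120 hpf larvae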
Procedure, shortened: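 Static waterborne exposure of dechorionated zebrafish embryos (strain Tropical 5D), 6 to 120 hpf, sealed plates at 28C, 0.64% DMSO vehicle. Eye malformation is scored as a binary endpoint, with gain of signal analysed relative to DMSO.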

[9] = Tanguay_ZF_120hpf_SNOU_legacy: (Legacy) Oregon State University Tanguay Lab 120 Hour Post-fertilization zebrafish Assay for Snout Malformation (AID 2283637)
Procedure, shortened: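 Dechorionated zebrafish, individually housed from 6 hpf in covered, sealed wells at 28C with 0.64% DMSO vehicle, were examined at 120 hpf for snout malformation. Responses were binary and analysed positive-direction relative to DMSO.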

[10] = Tanguay_ZF_120hpf_OTIC_legacy: (Legacy) Oregon State University Tanguay Lab 120 Hour Post-fertilization zebrafish Assay for Otic Vesicle Malformation (AID 2283639)
Procedure, shortened: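 Wild-type zebrafish larvae, whole-embryo exposure from early stage to 120 hpf at 28C. Binary brightfield scoring of otic vesicle morphology, fitted in the positive direction against the DMSO baseline.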

[11] = Tanguay_ZF_120hpf_PE_legacy: (Legacy) Oregon State University Tanguay Lab 120 Hour Post-fertilization zebrafish Assay for Pericardial Edema (AID 2283640);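 for AC50: potency for increased incidence of pericardial edema versus DMSO baseline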
Procedure, shortened: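 Tropical 5D wild-type zebrafish embryos were statically exposed until 120 hpf at 28C, with 0.64% DMSO final. Pericardial edema was scored by brightfield as present or absent; endpoints were not scored in dead embryos.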

[12] = Tanguay_ZF_120hpf_BRAI_legacy: (Legacy) Oregon State University Tanguay Lab 120 Hour Post-fertilization zebrafish Assay for Brain Malformation (AID 2283641)
Procedure, shortened: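 Tropical 5D wild-type zebrafish embryos exposed statically until 120 hpf at 28C, 0.64% DMSO final, sealed and dark. Brain malformation scored present/absent by brightfield at 120 hpf; dead embryos excluded. Trimethyltin chloride 5uM positive control.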

[13] = Tanguay_ZF_120hpf_SOMI_legacy: (Legacy) Oregon State University Tanguay Lab 120 Hour Post-fertilization zebrafish Assay for Somite Malformation (AID 2283647)
Procedure, shortened: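 Dechorionated Tropical 5D wild-type zebrafish embryos, one per well from 6 hpf, statically exposed at 28C to 120 hpf in 0.64% DMSO; somite malformation scored present/absent by brightfield; trimethyltin 5 uM positive control; dead embryos not scored.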

[14] = Tanguay_ZF_120hpf_PFIN_legacy: (Legacy) Oregon State University Tanguay Lab 120 Hour Post-fertilization zebrafish Assay for Pectoral Fin Malformation (AID 2283648);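 note: each larva judged yes or no for fin defect by brightfield with dead larvae skipped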
Procedure, shortened: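 Scoring of pectoral fin malformation was binary, made at 120 hpf on larvae exposed statically from 6 hpf after enzymatic chorion removal. Activity was fitted upward relative to DMSO controls at 0.64% (vol/vol).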

[15] = Tanguay_ZF_120hpf_PIG_legacy: (Legacy) Oregon State University Tanguay Lab 120 Hour Post-fertilization zebrafish Assay for Pigmentation Malformation (AID 2283650)
Procedure, shortened: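 Endpoint is incidence of abnormal pigmentation at 120 hpf in dechorionated 5D zebrafish exposed singly from 6 hpf at 28C, DMSO vehicle at 0.64%. Embryos dying by 24 or 120 hpf are excluded from scoring.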

[16] = Tanguay_ZF_120hpf_CIRC_legacy: (Legacy) Oregon State University Tanguay Lab 120 Hour Post-fertilization zebrafish Assay for Circulatory Malformation (AID 2283651)
Procedure, shortened: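 Binary circulatory-malformation call at 120 hpf via brightfield imaging, relative to DMSO controls. Embryos (5D strain, chorion removed) received static, light-shielded exposure at 28C.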

[17] = Tanguay_ZF_120hpf_SWIM_legacy: (Legacy) Oregon State University Tanguay Lab 120 Hour Post-fertilization zebrafish Assay for Swim Bladder Malformation (AID 2283654);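 note: swim bladder malformation in each larva scored yes or no under brightfield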
Procedure, shortened: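 Static waterborne exposure of single dechorionated Tropical 5D zebrafish embryos, 6–120 hpf, 28C, 0.64% DMSO final. Read-out: swim bladder malformation, present/absent, relative to DMSO negative control; trimethyltin chloride 5uM served as positive control.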

[18] = Tanguay_ZF_120hpf_JAW_legacy: (Legacy) Oregon State University Tanguay Lab 120 Hour Post-fertilization zebrafish Assay for Jaw Malformation (AID 2283638);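 for AC50: active means more embryos with jaw malformation than DMSO controls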
Procedure, shortened: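 Dechorionated Tropical 5D wild-type zebrafish embryos, one per well, exposed statically from 6 hpf to 120 hpf at 28C in 0.64% DMSO. Jaw malformation was scored by brightfield microscopy as present or absent. It was not scored in dead embryos.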

[19] = Tanguay_ZF_120hpf_CFIN_legacy: (Legacy) Oregon State University Tanguay Lab 120 Hour Post-fertilization zebrafish Assay for Caudal Fin Malformation (AID 2283649)
Procedure, shortened: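 Dechorionated Tropical 5D wild-type embryos, one per well from 6 hpf, static exposure to 120 hpf at 28C in 0.64% DMSO. Caudal fin malformation scored by brightfield as present/absent; not scored in dead embryos.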

[20] = read-out: kallikrein-3 (KLK3), KLK3 (gene 354); experiment: LTEA_HepaRG_KLK3: Life Technologies and Expression Analysis (LTEA) Assay for kallikrein-3 (KLK3) using HepaRG (AID 2283652; active = hit-call score of the fitted dose curve at least 0.9, where 1 is the maximum; inactive = score below 0.9); conditions: mRNA level, 48 h; actives raise or lower the signal
Procedure, shortened: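 KLK3 transcript levels were measured by TaqMan qRT-PCR with normalisation to three housekeeping genes. HepaRG cultures received chemicals for 48 h at up to 100 uM (half-log, 8 points, 0.5% DMSO vehicle), fitted in both directions against DMSO.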

Measured: AC50

CC(C)N(C(=O)SCC(Cl)=C(Cl)Cl)C(C)C
not listed: [18] | [19] | [20]
inactive: all other assays above

CCC(=O)Nc1ccc(Cl)c(Cl)c1
not listed: [5] | [20]
inactive: all other assays above

CCOC(=O)CC(SP(=O)(OC)OC)C(=O)OCC (stereo unspecified)
active: [7] 16.5 µM | [8] 12.1 µM
not listed: [4] | [18] | [20]
inactive: all other assays above

CC[C@H](C)[C@H]1O[C@]2(C=C[C@@H]1C)C[C@@H]1C[C@@H](C/C=C(\C)[C@@H](O[C@H]3C[C@H](OC)[C@@H](O[C@H]4C[C@H](OC)[C@@H](NC)[C@H](C)O4)[C@H](C)O3)[C@@H](C)/C=C/C=C3\CO[C@@H]4[C@H](O)C(C)=C[C@@H](C(=O)O1)[C@]34O)O2
active: [1] 8.89 µM | [2] 56.9 µM | [3] 14.9 µM | [4] 32.7 µM | [5] 5.52 µM | [6] 0.247 µM
not listed: [13] | [15] | [18] | [19]
inactive: all other assays above

COP(=O)(OC)C(O)C(Cl)(Cl)Cl (stereo unspecified)
active: [6] 56.1 µM
not listed: [4] | [5] | [20]
inactive: all other assays above

CCOP(=O)(NC(C)C)Oc1ccc(SC)c(C)c1 (stereo unspecified)
active: [6] 24.8 µM | [7] 22.1 µM | [8] 14.6 µM | [9] 20.9 µM | [11] 25.6 µM | [12] 61.8 µM | [14] 16.9 µM
not listed: [18] | [20]
inactive: all other assays above

Cc1cc(C2CC2)nc(Nc2ccccc2)n1
active: [1] 64.9 µM | [4] 72.6 µM
not listed: [5] | [6] | [13] | [15] | [18] | [20]
inactive: all other assays above

CCOP(=S)(OCC)SCCSCC
not listed: [4] | [5] | [13] | [15] | [18] | [20]
inactive: all other assays above

CN(C)C(=O)Nc1cccc(C(F)(F)F)c1
not listed: [4] | [20]
inactive: all other assays above

CCCCN(CC)c1c([N+](=O)[O-])cc(C(F)(F)F)cc1[N+](=O)[O-]
not listed: [4] | [5] | [13] | [15] | [20]
inactive: all other assays above

CC(C)[C@H](C(=O)O[C@H](C#N)c1cccc(Oc2ccccc2)c1)c1ccc(Cl)cc1
inactive: [1] | [2] | [3] | [4] | [10] | [19] | [15] | [16]
active: [6] 3.2 µM | [7] 1.96 µM | [8] 2.82 µM | [9] 2.25 µM | [18] 5.13 µM | [11] 5.21 µM | [12] 4.07 µM | [13] 1.15 µM | [14] 1.17 µM | [17] 4.25 µM

CCOP(=S)(OCC)Oc1ccc2c(C)c(Cl)c(=O)oc2c1
not listed: [10] | [18]
inactive: all other assays above

CN(C)NC(=O)CCC(=O)O
not listed: [16] | [18] | [20]
inactive: all other assays above

S=C1NCCN1
not listed: [4] | [5] | [14] | [16] | [18] | [20]
inactive: all other assays above

CC(=NC#N)N(C)Cc1ccc(Cl)nc1
not listed: [4] | [11] | [20]
inactive: all other assays above

N#CSCSC#N
active: [1] 51.1 µM and 61.9 µM | [2] 18.8 µM and 15.9 µM | [3] 66.3 µM and 68.4 µM | [5] 34.6 µM
not listed: [4] | [12] | [15] | [18] | [20]
inactive: all other assays above

CCCCOC(=O)c1ccccc1C(=O)O
not listed: [4] | [18] | [20]
inactive: all other assays above

COc1cccc(C(=O)NN(C(=O)c2cc(C)cc(C)c2)C(C)(C)C)c1C
inactive: [4]
